Test results reported in PubChem BioAssay AID2409 (Southern Research Specialized Biocontainment Screening …, 2010).
Results with a measured potency or affinity are listed apart. Calls of active or inactive are those of the source. The rule behind the calls is not given here.

Assay: Venezuelan equine encephalitis virus CPE inhibition in Vero cells, confirmatory stage (AID 2409)
Conditions: VEEV-infected Vero cells; series mostly up to 66.6 µM

| SMILES | outcome |
| --- | --- |
| CCCN(C(=O)c1ccccc1Cl)c1nc(-c2ccc(OC)cc2)cs1 | inactive |
| O=[N+]([O-])c1ccc2c(c1)C(O)N1CCCC1=N2 (stereo not drawn) | inactive |
| O=c1c2cc(I)ccc2nc2n1CCC2 | inactive |
| OC1c2c(F)cccc2N=C2CCCN21 (stereo not drawn) | inactive |
| O=C(CSc1nc2ccccc2c(=O)n1-c1ccc(F)c(Cl)c1)Nc1ccc2c(c1)CCC2 | inactive |
| COc1ccc(-c2csc(N(Cc3ccccc3)C(=O)c3ccccc3Cl)n2)cc1 | inactive |
| O=C(CSc1nc2ccccc2c(=O)n1-c1ccccc1F)Nc1ccc2c(c1)CCC2 | inactive |
| O=C(CSc1nc2cccc(I)c2c(=O)n1-c1ccccc1)Nc1ccc2c(c1)CCC2 | inactive |
| O=C(CSc1nc2ccccc2c(=O)n1-c1ccc(F)cc1)Nc1cccc2ccccc12 | inactive |
| Nc1ccc2nc3n(c(=O)c2c1)CCC3 | inactive |
| O=c1c2cc(Br)ccc2nc2n1CC/C2=C/c1ccccc1 | inactive |
| O=c1c2cc(Cl)cc(Cl)c2nc2n1CCC2 | inactive |
| Cc1ccc2nc3n(c(=O)c2c1)CCC3 | inactive |
| O=c1c2cc([N+](=O)[O-])ccc2nc2n1CCC2 | inactive |
| Cc1cc(OC(=O)c2c(F)cccc2F)n(Cc2ccccc2)n1 | inactive |
| COc1ccccc1NC(=O)CSc1nc2ccccc2c(=O)n1-c1ccc(F)cc1 | inactive |
| O=C(CSc1nc2cccc(F)c2c(=O)n1-c1ccccc1)Nc1ccc2c(c1)CCC2 | inactive |
| O=C(CSc1nc2ccccc2c(=O)n1-c1ccc(F)cc1)Nc1ccc2c(c1)CCC2 | inactive |
